# Several values for one entry are separate records, joined by “and”; a condition that tells them apart may be missing. Identical values can stand only once. The panel holds about 83,000 compounds, 20% with a hit somewhere; the sample as a whole holds those more often.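 Percent growth is the endpoint: 0 to 100 indicates growth inhibition (40 means 60% inhibition), 0 means no net growth, and negative values indicate cell death.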 Activity calls are given as the source filed them. Rule for the calls: active = growth percent below 10; inactive = the rest.
# How the values were obtained:
# Test in all cases: NCI-60 one-dose screen, 48 h (100 = growth as untreated, 0 = no growth, -100 = all killed)
# [1] = tested on: MOLT-4 leukemia; conditions: 10 µM
# [2] = tested on: SR leukemia; conditions: 10 µM
# [3] = tested on: RPMI-8226 leukemia; conditions: 10 µM
# [4] = tested on: OVCAR-8 ovarian; conditions: 10 µM
# [5] = tested on: OVCAR-5 ovarian; conditions: 10 µM
# [6] = tested on: OVCAR-4 ovarian; conditions: 10 µM
# [7] = tested on: SK-OV-3 ovarian; conditions: 10 µM
# [8] = tested on: IGROV1 ovarian; conditions: 10 µM
# [9] = tested on: OVCAR-3 ovarian; conditions: 10 µM
# [10] = tested on: HS 578T breast; conditions: 10 µM
# [11] = tested on: NCI/ADR-RES ovarian; conditions: 10 µM
# [12] = tested on: MDA-MB-435 melanoma; conditions: 10 µM
# [13] = tested on: SW-620 colon; conditions: 10 µM
# [14] = tested on: HCT-116 colon; conditions: 10 µM
# [15] = tested on: HCC-2998 colon; conditions: 10 µM
# [16] = tested on: KM12 colon; conditions: 10 µM
# [17] = tested on: T-47D breast; conditions: 10 µM
# [18] = tested on: BT-549 breast; conditions: 10 µM
# [19] = tested on: MCF7 breast; conditions: 10 µM unless noted
Compound,growth [1],growth [2],growth [3],growth [4],growth [5],growth [6],growth [7],growth [8],growth [9],growth [10],growth [11],growth [12],growth [13],growth [14],growth [15],growth [16],growth [17],growth [18],growth [19]
O=C1C(=O)c2ccccc2-c2ccccc21,-26.9% (active),0.843% (active),-32.7% (active),-97.6% (active),-63.8% (active),-100% (active),93.7% (inactive),-61.7% (active),-91% (active),-20.1% (active),-41.5% (active),-97.9% (active),-63.3% (active),-81.5% (active),-35.4% (active),-84.5% (active),,,
NC(=O)c1cc([N+](=O)[O-])c(Cl)c([N+](=O)[O-])c1Cl,-15.3% (active),-11.2% (active),9.48% (active),-24.6% (active),78.2% (inactive),-58.8% (active),101% (inactive),27.6% (inactive),-97.4% (active),,20.4% (inactive),11.1% (inactive),-79.9% (active),-39.2% (active),39.2% (inactive),19.1% (inactive),-36.7% (active),68.3% (inactive),
COc1cc(/C=C(/C)[N+](=O)[O-])ccc1O,-3.07% (active) and 1.18% (active),-14.7% (active) and -4.36% (active),-21.5% (active),37.5% (inactive) and 27.1% (inactive),83.5% (inactive) and 60.3% (inactive),50.6% (inactive),92.5% (inactive) and 90.2% (inactive),26.4% (inactive) and 21.3% (inactive),-76.2% (active) and -89.3% (active),48.5% (inactive) and -8.96% (active),62.4% (inactive) and -17.5% (active),6.19% (active),-68% (active) and -56.1% (active),-56% (active) and -35.4% (active),30.3% (inactive) and 87.3% (inactive),59.9% (inactive) and 41.9% (inactive),,,
CC(Cc1ccc2c(c1)OCO2)NN (stereo unspecified),78.4% (inactive),91.6% (inactive),91.8% (inactive),97.7% (inactive),100% (inactive),106% (inactive),84.8% (inactive),100% (inactive),112% (inactive),93.3% (inactive),98.5% (inactive),,98.7% (inactive),85.4% (inactive),101% (inactive),103% (inactive),,,
O=C(CBr)Nc1ccc(Cl)cc1,20.7% (inactive),-28.8% (active),73.4% (inactive),96.6% (inactive),66.6% (inactive),89.2% (inactive),108% (inactive),,68.9% (inactive),115% (inactive),94.5% (inactive),87% (inactive),9.26% (active),54.4% (inactive),112% (inactive),102% (inactive),67.8% (inactive),,
Oc1c(I)cc(I)cc1I,98.9% (inactive),101% (inactive),94% (inactive),101% (inactive),98.6% (inactive),104% (inactive),109% (inactive),112% (inactive),124% (inactive),119% (inactive),,113% (inactive),107% (inactive),,,110% (inactive),,,95.4% (inactive)
COc1cc(/C=C/[N+](=O)[O-])cc(Br)c1OC,10% (inactive),-5.8% (active),-15.7% (active),31.2% (inactive),65.4% (inactive),60.3% (inactive),94.7% (inactive),1.74% (active),69.9% (inactive),,60.2% (inactive),11% (inactive),,-91.7% (active),-90.9% (active),15.2% (inactive),16.3% (inactive),8.15% (active),8.38% (active)
CC(=O)[O][Hg][c]1c(C)c(C)cc(C)c1C,-5.69% (active),-27.6% (active),7.45% (active),15.3% (inactive),-9.8% (active),-93.2% (active),97.5% (inactive),-73.2% (active),-93.6% (active),-1.53% (active),78.1% (inactive),-91.4% (active),-93.5% (active),-98.8% (active),12.5% (inactive),50.5% (inactive),,,
CS(=N)(=O)CCC(N)C(=O)O (stereo unspecified),112% (inactive),99.9% (inactive),107% (inactive),98% (inactive),85.3% (inactive),104% (inactive),108% (inactive),87.5% (inactive),115% (inactive),104% (inactive),100% (inactive),99.8% (inactive),103% (inactive),97.1% (inactive),92.7% (inactive),115% (inactive),,,
CN(C)CC1(N)C(=O)NC(=O)NC1=O,99% (inactive),101% (inactive),100% (inactive),105% (inactive),97.8% (inactive),103% (inactive),98.2% (inactive),108% (inactive),113% (inactive),98.1% (inactive),107% (inactive),103% (inactive),106% (inactive),92.9% (inactive),99.4% (inactive),101% (inactive),,,90.9% (inactive)
O=C(O)c1cc(Cc2ccc(O)c(C(=O)O)c2)ccc1O (tested in a mixture with another compound),54.3% (inactive),80.4% (inactive),-5.46% (active),68.1% (inactive),65.1% (inactive),66.9% (inactive),95.4% (inactive),-81.4% (active),70.4% (inactive),72.6% (inactive),75.7% (inactive),72.7% (inactive),64.6% (inactive),45.1% (inactive),53.9% (inactive),65.9% (inactive),,,46.4% (inactive)
COc1cc(/C=C/[N+](=O)[O-])cc(OC)c1OC,8.23% (active),-17.7% (active),-27.6% (active),1.78% (active),23% (inactive),34.2% (inactive),89.9% (inactive),-22% (active),-30.9% (active),8.36% (active),27.3% (inactive),-22.4% (active),-50.5% (active),-19.2% (active),-19.9% (active),18.2% (inactive),,,
O=C(CBr)Nc1ccccc1,42.6% (inactive),48.1% (inactive),100% (inactive),98% (inactive),128% (inactive),92.5% (inactive),113% (inactive),106% (inactive),98.3% (inactive),99.9% (inactive),103% (inactive),102% (inactive),59.9% (inactive),84.7% (inactive),105% (inactive),102% (inactive),,,
C=NCC#N,94.6% (inactive) and 107% (inactive),83.8% (inactive) and 108% (inactive),92.4% (inactive) and 115% (inactive),104% (inactive) and 108% (inactive),98.8% (inactive) and 93.5% (inactive),114% (inactive) and 108% (inactive),113% (inactive) and 96.6% (inactive),110% (inactive) and 115% (inactive),105% (inactive) and 119% (inactive),124% (inactive),102% (inactive) and 107% (inactive),100% (inactive) and 113% (inactive),100% (inactive) and 115% (inactive),98.2% (inactive) and 107% (inactive),100% (inactive) and 125% (inactive),99.4% (inactive) and 109% (inactive),,103% (inactive) and 89.3% (inactive),
O=C1CCC(=O)N1SC(Cl)(Cl)Cl,90.4% (inactive),95.2% (inactive),108% (inactive),106% (inactive),110% (inactive),110% (inactive),109% (inactive),92.6% (inactive),122% (inactive),,110% (inactive),102% (inactive),100% (inactive),106% (inactive),103% (inactive),105% (inactive),118% (inactive),,97.2% (inactive)
O=[N+]([O-])c1ccc(Br)c([N+](=O)[O-])c1,68.4% (inactive),21.8% (inactive),102% (inactive),91.9% (inactive),108% (inactive),103% (inactive),113% (inactive),63.5% (inactive),87.8% (inactive),105% (inactive),99% (inactive),102% (inactive),44.4% (inactive),32.3% (inactive),96.2% (inactive),53.6% (inactive),,,52.5% (inactive)
COc1cc2c(c(OC)c1OC)-c1ccc(O)c(=O)cc1[C@@H](NC(C)=O)CC2,46.6% (inactive),30.1% (inactive),40.9% (inactive),36.7% (inactive),70.1% (inactive),46.5% (inactive),66.9% (inactive),51.9% (inactive),3.49% (active),,74.3% (inactive),45.6% (inactive),50.2% (inactive),26.1% (inactive),66.9% (inactive),57.4% (inactive),18.4% (inactive),,
